Source: PubChem BioAssay AID1159580 (chemical genetic matrix, 2015)
Among all 5,500 compounds or so, about 2,000 (36%) were called active. About 18% were inconclusive and are not listed. Rule as the data show it: active = normalized growth mostly below about 0.91 (no sharp cut-off); inconclusive = no clear call, values can overlap the other calls; inactive = mostly above about 0.92. Some of the results follow.

Experiment: chemical genetic growth profiling, strain panel (AID 1159580);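 also: tested at 20 µM; growth read once vehicle control cultures reached saturation at 30 °C; 1 = growth at the plate median or of vehicle wells; lower values mean less growth of the strain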
Settings: S. cerevisiae deletion strains, growth OD

Measured: normalized growth

COc1cc2c(cc1OC)-c1c(oc3cc(O)cc(O)c3c1=O)CO2
inactive: locus YAL021C, strain ccr4, stronger effect = lower value 1.02 | locus YAL026C, strain drs2, stronger effect = lower value 1.01 | locus YAL030W, strain snc1, stronger effect = lower value 1.01 | locus YBL061C, strain skt5, stronger effect = lower value 1.01 | locus YBR009C, strain hhf1, stronger effect = lower value 1.02 | locus YBR023C, strain chs3, stronger effect = lower value 1.02 | locus YBR171W, strain sec66, stronger effect = lower value 1.03 | locus YBR231C, strain swc5, stronger effect = lower value 1.02 | locus YBR279W, strain paf1, stronger effect = lower value 1.02 | locus YCL011C, strain gbp2, stronger effect = lower value 1.01 | locus YCL016C, strain dcc1, stronger effect = lower value 1.02 | locus YCL061C, strain MRC1, stronger effect = lower value 1.01 | locus YCL069W, strain vba3, stronger effect = lower value 1.01 | locus YCR088W, strain abp1, stronger effect = lower value 1.02 | locus YDL005C, strain med2, stronger effect = lower value 1.04 | locus YDL040C, strain nat1, stronger effect = lower value 1.01 | locus YDR001C, strain nth1, stronger effect = lower value 1.01 | locus YDR069C, strain doa4, stronger effect = lower value 1.02 | locus YDR137W, strain rgp1, stronger effect = lower value 1 | locus YDR159W, strain sac3, stronger effect = lower value 1.04 | locus YDR195W, strain ref2 1.04 | locus YDR297W, strain sur2, stronger effect = lower value 1.02 | locus YDR334W, strain swr1, stronger effect = lower value 1.01 | locus YDR335W, strain msn5, stronger effect = lower value 1.03 | locus YDR392W, strain spt3, stronger effect = lower value 1.01 | locus YEL003W, strain gim4, stronger effect = lower value 1.02 | locus YEL037C, strain rad23, stronger effect = lower value 1.01 | locus YEL061C, strain CIN8 (second series), stronger effect = lower value 1.01 | locus YER015W, strain faa2, stronger effect = lower value 1.02 | locus YER016W, strain bim1, stronger effect = lower value 1.01 | locus YER111C, strain swi4, stronger effect = lower value 1.03 | locus YER155C, strain BEM2 (second series), stronger effect = lower value 1.03 | locus YFR010W, strain ubp6, stronger effect = lower value 1.02 | locus YGL167C, strain pmr1, stronger effect = lower value 1.02 | locus YGL173C, strain kem1, stronger effect = lower value 1.03 | locus YGL227W, strain vid30, stronger effect = lower value 1.03 | locus YGL240W, strain doc1, stronger effect = lower value 1.02 | locus YGL253W, strain hxk2, stronger effect = lower value 1.02 | locus YHR013C, strain ard1, stronger effect = lower value 1.01 | locus YHR027C, strain rpn1, stronger effect = lower value 1.03 | locus YHR030C, strain SLT2, stronger effect = lower value 1.05 | locus YHR079C, strain IRE1, stronger effect = lower value 1.04 | locus YHR142W, strain chs7, stronger effect = lower value 1.01 | locus YJL092W, strain hpr5, stronger effect = lower value 1.02 | locus YJL095W, strain BCK1 (second series), stronger effect = lower value 1.01 | locus YJL095W, strain BCK1, stronger effect = lower value 1.05 | locus YJL115W, strain asf1, stronger effect = lower value 1.01 | locus YJL129C, strain trk1, stronger effect = lower value 1.03 | locus YJL154C, strain vps35, stronger effect = lower value 1.02 | locus YJL164C, strain tpk1, stronger effect = lower value 0.995 | locus YJL166W, strain qcr8, stronger effect = lower value 1.01 | locus YJL187C, strain SWE1, stronger effect = lower value 1.02 | locus YJR066W, strain TOR1, stronger effect = lower value 0.999 | locus YKL160W, strain elf1, stronger effect = lower value 1.02 | locus YKR026C, strain gcn3, stronger effect = lower value 1.02 | locus YKR091W, strain srl3, stronger effect = lower value 1.02 | locus YLL001W, strain dnm1, stronger effect = lower value 1.02 | locus YLL026W, stronger effect = lower value 1.01 | locus YLL041C, strain sdh2, stronger effect = lower value 0.973 | locus YLR027C, strain aat2, stronger effect = lower value 1.01 | locus YLR113W, strain HOG1, stronger effect = lower value 1.08 | locus YLR221C, strain rsa3, stronger effect = lower value 1.02 | locus YLR258W, strain gsy2, stronger effect = lower value 1.02 | locus YLR262C, strain YPT6 (second series), stronger effect = lower value 1.01 | locus YLR320W, strain mms22, stronger effect = lower value 1.03 | locus YLR342W, strain FKS1, stronger effect = lower value 1.02 | locus YLR357W, strain rsc2, stronger effect = lower value 1.01 | locus YLR370C, strain arc18, stronger effect = lower value 1.02 | locus YLR384C, strain iki3, stronger effect = lower value 1.03 | locus YML120C, strain ndi1, stronger effect = lower value 1.01 | locus YMR058W, strain fet3, stronger effect = lower value 1.02 | locus YMR125W, strain sto1, stronger effect = lower value 1.02 | locus YMR129W, stronger effect = lower value 1.02 | locus YMR205C, strain PFK2, stronger effect = lower value 1.02 | locus YMR231W, strain pep5, stronger effect = lower value 1.02 | locus YNL071W, strain lat1, stronger effect = lower value 1.01 | locus YNL183C, strain NPR1, stronger effect = lower value 0.988 | locus YNL209W, strain ssb2, stronger effect = lower value 1.02 | locus YNL248C, strain rpa49, stronger effect = lower value 1.02 | locus YNL322C, strain KRE1 (second series), stronger effect = lower value 1.02 | locus YNR049C, strain mso1, stronger effect = lower value 1.02 | locus YOR001W, strain rrp6, stronger effect = lower value 1.04 | locus YOR070C, strain gyp1, stronger effect = lower value 1.02 | locus YOR080W, strain dia2, stronger effect = lower value 1.02 | locus YOR083W, strain WHI5, stronger effect = lower value 1 | locus YOR106W, strain vam3, stronger effect = lower value 1.05 | locus YOR231W, strain MKK1, stronger effect = lower value 1.05 | locus YOR265W, strain rbl2, stronger effect = lower value 1.01 | locus YOR270C, strain vph1, stronger effect = lower value 1.02 | locus YOR290C, strain snf2, stronger effect = lower value 1.02 | locus YPL051W, strain arl3, stronger effect = lower value 1 | locus YPL078C, strain atp4, stronger effect = lower value 1.02 | locus YPL106C, strain sse1, stronger effect = lower value 1.02 | locus YPL240C, strain hsp82, stronger effect = lower value 1.02 | locus YPL256C, strain CLN2, stronger effect = lower value 1.05
